Compounds with a hit are over-represented: about 2.6% of the library has one in this group of screens.
eIF4E 4G PPI: blocks eIF4E binding to eIF4G. P63073+Q04637. TR-FRET eIF4E-eIF4GI(517-606) binding, 2 h. inhibition, % at 21.7 µM. actives 0.37% (n = 220,000);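 active means inhibition above about 30%, limit read from the data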;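 further: 0% = full FRET control wells and 100% = background wells lacking eIF4GI fragment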
Mcl1 Bid PPI: Mcl-1/Bid interaction inhibition; inhibition, % at 21.7 µM; actives 0.97% (n = 220,000); TR-FRET Mcl-1/Bid-Dy647 peptide binding, 1536-well; Q07820;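 active means compounds that cut the binding signal by more than half at the single screening dose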;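 further: His-tagged Mcl-1 with europium anti-His antibody binding Bid BH3 peptide; 0% = Mcl-1 plus peptide wells and 100% = peptide-only wells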
Target sequence (Q07820 whole entry, looked up): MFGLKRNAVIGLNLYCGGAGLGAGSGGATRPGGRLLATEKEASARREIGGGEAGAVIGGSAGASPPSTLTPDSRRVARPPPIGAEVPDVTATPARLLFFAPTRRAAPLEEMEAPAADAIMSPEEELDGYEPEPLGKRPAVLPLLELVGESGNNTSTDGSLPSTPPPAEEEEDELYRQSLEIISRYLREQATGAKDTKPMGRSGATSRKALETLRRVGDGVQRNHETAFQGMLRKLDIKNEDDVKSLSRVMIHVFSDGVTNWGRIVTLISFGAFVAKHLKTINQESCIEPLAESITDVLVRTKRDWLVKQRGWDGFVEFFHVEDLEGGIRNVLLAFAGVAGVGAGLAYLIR
Bim-Mcl-1: human Bim-Mcl-1 interaction inhibition; inhibition, % at 10 µM; AID 1009; Q07820; actives 0.1% (n = 190,000); Bead-based flow cytometry, Bim peptide-Mcl-1 binding; in the data active means inhibition above about 40%;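 further: 0% = no compound tracer wells and 100% = peptide blocker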
Mcl1 Noxa PPI: Mcl-1/Noxa interaction inhibition | TR-FRET Mcl-1/Noxa peptide binding, 2 h | inhibition, % at 21.7 µM | actives 1.5% (n = 220,000) | AID 1022;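 active means compounds that cut the protein-peptide binding signal by more than 50% relative to plate controls in a single-dose test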;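 further: His-tagged Mcl-1 with rhodamine Noxa BH3 peptide and terbium anti-His antibody; 0% = Mcl-1 plus Noxa peptide wells and 100% = peptide-only wells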
14-3-3 Bad inh: disrupts binding of bovine 14-3-3 zeta to phospho-Bad peptide. inhibition, % at 21.7 µM. actives 0.71% (n = 220,000). TR-FRET 14-3-3zeta/Dy647-pBad peptide displacement, 1 h. P63103;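 active means inhibition above about 70%, limit read from the data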;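 further: 0% = full 14-3-3 plus peptide FRET controls and 100% = background without 14-3-3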
Target sequence (P63103 whole entry, looked up): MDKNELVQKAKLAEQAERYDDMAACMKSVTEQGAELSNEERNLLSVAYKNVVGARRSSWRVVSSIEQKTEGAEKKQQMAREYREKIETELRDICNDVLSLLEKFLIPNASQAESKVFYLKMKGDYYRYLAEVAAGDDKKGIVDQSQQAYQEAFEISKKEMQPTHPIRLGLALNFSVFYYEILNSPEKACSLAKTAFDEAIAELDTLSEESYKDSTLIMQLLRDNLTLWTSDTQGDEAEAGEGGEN
MCL1-BIM inh: inhibitors of human MCL1 binding to BIM-BH3 peptide. AID 2057. Q07820. actives 0.68% (n = 320,000). GST-MCL1 / FITC-Bim-BH3 fluorescence polarization. inhibition, % at 10.9 µM;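 active means inhibition above the mean inhibition of all tested compounds plus 3 SD, set per campaign, cut at about 40% in these data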;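 further: 0% = DMSO wells and 100% = unlabeled Bim-BH3 peptide control; higher means more loss of mP so more displacement of Bim peptide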
Active calls of the source: *; x = no result shown; [ ] = remark or other dose.

SMILES | eIF4E 4G PPI | Mcl1 Bid PPI | Bim-Mcl-1 | Mcl1 Noxa PPI | 14-3-3 Bad inh | MCL1-BIM inh
COc1ccc(NC(=O)CSc2sc3c(O)cc(=O)[nH]c3c2C#N)c(OC)c1 | x | x | x | x | x | 19.5
COc1cc(/C=N/NC(=O)C2c3ccccc3Oc3ccccc32)ccc1O | 40.8* | 9.7 | 13.0 | 79.0* | 33.2 | 3.1
CCCCC1=CC2=C(c3ccco3)C(=O)C(C)(OC(=O)c3ccc(OC)cc3)C(=O)C2=CN1Cc1ccc(OC)cc1 (configuration not stated) | 5.1 | -90.8 | x | 17.2 | -2.4 | x
CCOC(=O)c1sc2nc3c(cc2c1N)COC(C(C)C)C3 (configuration not stated) | -10.4 | -21.6 | 0.0 | -6.3 | 11.3 | -2.1
O=C(COC(=O)C1CC(=O)N(Cc2ccccc2)C1)c1ccc(F)cc1 (configuration not stated) | -2.3 | 4.9 | -1.0 | 5.6 | 1.9 | -1.5
C=CCN1C(=O)/C(=C2/C(=O)N(CC(=O)O)c3ccccc32)S/C1=N/c1nccs1 | 16.5 | -37.7 | 1.0 | 89.0* | 19.8 | x
CC(=O)Nc1ccc(S(=O)(=O)N2CCN(Cc3ccccn3)CC2)cc1 | 5.7 | 29.3 | -1.0 | -0.1 | 70.9* | 7.4
Cc1occc1-c1nnc(SCC(=O)O)n1-c1ccccc1 | -8.3 | -14.8 | x | -11.7 | 3.7 | -2.9
Cc1nn(C)cc1S(=O)(=O)N1CCN(Cc2ccccc2Cl)CC1 | 1.7 | -49.6 | 9.0 | 20.5 | -6.1 | 7.6
N#Cc1c(-c2ccncc2)c2c([nH]c1=S)CCCC2 | 13.3 | -77.3 | -6.0 | 39.0 | -8.8 | 0.8
O=C(CN(C(=O)CNC(=O)c1ccco1)c1ccc2c(c1)OCO2)NC1CCCCC1 | -0.5 | 82.9* | 1.0 | 16.1 | -15.4 | -4.0
COC(=O)c1nn(-c2ccc(OC)cc2)ccc1=O | x | x | x | x | x | 2.4
Cc1ccc(C)n1-c1sccc1C(=O)O | 20.9 | 92.6* | -4.0 | 95.0* | 21.6 | x
C=CCNC(=O)CSc1nc2cc(C(=O)OCC)ccc2n1CC | 4.4 | 2.0 | 3.0 | 15.0 | 8.2 | -6.2
CCOc1ccc(-c2nc(=S)[nH][nH]2)cc1 | 52.0* | -19.9 | 0.0 | 17.6 | -3.7 | 12.3
O=C(NCC(c1cccnc1)N1CCOCC1)c1cccc(Cl)c1 (configuration not stated) | 0.8 | 56.5* | -3.0 | 9.8 | 3.5 | 0.1
COc1ccccc1N=c1scc(-c2ccc3c(c2)NC(=O)CO3)n1CC1CCCO1 (configuration not stated) | -2.4 | -18.5 | -1.0 | -2.1 | 1.3 | -1.4
O=C(N=Nc1c(O)[nH]c2ccccc12)c1cc(-c2ccc(F)cc2)n[nH]1 | 11.3 | 37.1 | -2.0 | 52.0* | 59.2 | 6.9
CCOC(=O)C1=C(CSc2nc(CC)c(C)cc2C#N)OC(N)=C(C#N)C1c1ccccc1 (configuration not stated) | -2.4 | -2.2 | -1.0 | 3.3 | -1.3 | -3.8
Cc1ccc(N2C(=O)c3cccc4c(C(=O)O)ccc(c34)C2=O)cc1 | -0.5 | -1.6 | 0.0 | 8.0 | 4.6 | 2.5
Cc1ccccc1NC(=O)/C=C/c1ccc([N+](=O)[O-])s1 | -1.2 | 51.8* | -6.0 | 14.2 | 6.0 | 0.0
O=C(NC1CC2CCCC(C1)N2Cc1cccs1)c1ccc([N+](=O)[O-])cc1 (configuration not stated) | -1.0 | 0.9 | 0.0 | 22.0 | -5.6 | 6.7
CCN(CC)C(=O)CN1CCN(c2ncccn2)CC1 | 3.6 | 55.8* | -6.0 | 0.2 | 47.3 | 3.0
Nc1nnc(SCC(=O)N2CCN(c3cccc(Cl)c3)CC2)n1-c1ccccc1 | -2.8 | -19.1 | -3.0 | 1.1 | -1.4 | 1.9
CSc1ccccc1NC(=O)c1ccccc1C | 46.5* | -30.7 | 0.0 | 11.7 | -8.0 | 6.2
SMILES | eIF4E 4G PPI | Mcl1 Bid PPI | Bim-Mcl-1 | Mcl1 Noxa PPI | 14-3-3 Bad inh | MCL1-BIM inh
Brc1ccc(CN2CCN(c3ccccn3)CC2)s1 | 5.7 | 22.6 | 1.0 | 9.7 | 85.5* | -2.5
CCOC(=O)CSc1ncnc2c1cnn2-c1ccc(C)cc1 | 8.0 | -7.5 | 0.0 | 12.4 | -10.1 | 1.1
N[C@@H](Cc1cc(I)c(Oc2cc(I)c(O)c(I)c2)c(I)c1)C(=O)O | x | x | x | x | x | -13.6
CCc1ccc(NC(=O)C(=O)NCC2CCCN2S(=O)(=O)c2cccs2)cc1 (configuration not stated) | x | x | x | x | x | -7.3
Cc1ccc(C(=O)Nc2ccccc2N2CCCCC2)o1 | x | x | x | x | x | 2.8
CCN(Cc1cccc(F)c1)C(=O)c1ccc2ccccc2n1 | x | x | x | x | x | 3.6
O=C(O)CCCN1C(=O)/C(=C/c2cn(-c3ccccc3)nc2-c2cccs2)SC1=S | 19.5 | 77.7* | -1.0 | 86.7* | 67.8 | x
O=C(CSc1nc2ccccc2o1)N/N=C/c1ccc(O)c(O)c1 | -0.8 | -132.4 | x | 36.6 | 6.0 | 20.8
Cc1ccc(Cl)c(OCCCN(C)Cc2ccccc2)c1 | 4.3 | 77.4* | x | 18.2 | 71.9* | 0.7
O=C(/C=C/c1ccc(O)c(O)c1)c1ccc(S(=O)(=O)N2CCCCCC2)cc1 | 10.4 | -43.9 | -2.0 | 64.9* | -0.1 | 20.8
COc1ccc(-n2c(=O)cc(N3CCOCC3)[nH]c2=O)cc1 | -1.5 | 91.6* | -3.0 | 10.3 | 2.9 | 4.3
COc1cccc(CN(C)C(=O)c2ccc3nccnc3c2)c1 | -4.4 | 1.5 | -1.0 | 25.8 | -3.1 | 47.6*
COc1ccc(CN2C(=O)c3cccnc3C2O)cc1 (configuration not stated) | 6.5 | 92.3* | 0.0 | 24.7 | 86.6* | 2.0
CSc1nc(N(CCO)CCO)c2sc3nc(-c4ccco4)c4c(c3c2n1)CCC4 | 9.0 | 80.0* | 9.0 | 106.7* | 9.8 | x
CC(C)=CCN1CCN(Cc2ccc(Sc3nncn3C)o2)CC1CCO (configuration not stated) | 1.2 | -28.2 | -2.0 | 2.3 | -4.0 | 6.1
COc1ccc(OCC(O)CNC(=O)c2ccc(Br)cc2)cc1 (configuration not stated) | 17.9 | 2.1 | -2.0 | -19.7 | -8.4 | 4.2
COC(C[C@H](O)[C@H](C)[C@H](O)COCc1ccccc1)OC | 79.0* | 2.3 | x | -0.7 | 1.2 | x
COc1ccc(/C=N/NC(=O)CC(=O)NCc2cccnc2)cc1[N+](=O)[O-] | x | x | x | x | x | 9.3
Oc1c(Cl)cc(Cl)cc1/C=C/c1ccc2cccc(O)c2n1 | 2.8 | -56.3 | 2.0 | 81.5* | -10.3 | -4.0
CC1(C)CC(=O)C2=C(C1)Nc1ccccc1NC2c1ccc(F)cc1 (configuration not stated) | x | x | x | x | x | 45.2*
CN(C)c1ccc(/C=c2\sc3nc(-c4ccccc4)nn3c2=O)cc1 | -32.9 | 73.1* | -4.0 | 78.8* | 7.8 | x
Nc1c(C(O)(C(F)(F)F)C(F)(F)F)cc(C(O)(C(F)(F)F)C(F)(F)F)c2ccccc12 | -4.8 | 2.1 | 0.0 | 11.0 | -3.0 | -8.2
O=C(NCCCN1CCN(c2ccccc2F)CC1)Nc1ccc(F)cc1 | -0.4 | -46.1 | -1.0 | 40.8 | -3.9 | 0.0
O=[N+]([O-])c1cc(S(=O)(=O)Nc2ccc(Cl)cc2)ccc1N/N=C/c1ccncc1 | 11.0 | 25.9 | -2.0 | 51.7* | 22.9 | 0.7
O=C(Nc1ccccc1N1CCCC1)c1ccc([N+](=O)[O-])o1 | x | x | x | x | x | 8.3
N#Cc1nc(-c2ccc(OCc3ccc(Cl)cc3)cc2)oc1NCc1cccnc1 | -34.8 | 23.1 | 1.0 | 56.9* | 20.1 | 4.5
O=C(O)CCc1ccc(-c2ccc(Cl)cc2)o1 | 4.2 | 94.7* | -2.0 | 17.9 | -2.3 | 6.2
C=CCOc1c(Br)cc(/C=N/n2c(CC)n[nH]c2=S)cc1Br | 11.3 | -66.3 | -5.0 | 0.6 | 0.8 | -21.0

Screening data: PubChem, several laboratories
